Measured values as given in ChEMBL document CHEMBL4513216, “Probing the Open Global Health Chemical Diversity Library for Multistage-Active Starting Points for Next-Generation Antimalarials” (ACS Infect Dis, 2020).
Out of some 68,000 compounds screened, about 2,700 (4%) showed an effect of 50% or more. This excerpt belongs to a sample that is enriched for strong results.

The compounds below were run on Plasmodium berghei (assay: Screen against P. berghei liver stage (PbLuc), transformed with Luciferase, at 2uM). Details: tested at 2 uM.
Assay type: functional, HepG2
`CCn1cc(CNCCNc2ncc(Cl)cc2Cl)cn1` showed an INHIBITION of -30.98%. `CN(Cc1ccco1)C[C@H]1OC[C@@H]2CCN(Cc3ccsc3)C[C@@H]21` was tested, and the INHIBITION was 22.89%. With `CC(C)CN1CCC2(Cc3ccccc3NC2=O)C1` (configuration not stated) the INHIBITION was -1.69%. `COc1cccc2ccc(CN3CCN(c4cccnc4)CC3)nc12` showed an INHIBITION of -18.81%. Compound `Cc1cc(C)n2ncc(CN3CCC(Cn4cc(CO)nn4)CC3)c2n1` has an INHIBITION of 64.9%. `CS(=O)(=O)N1C[C@@H]2C[C@H](C(=O)N3CCOCC3)[C@H](C1)O2` was tested, and the INHIBITION was 54.01%. In the case of `Cc1noc(C(C)N(C)CC(=O)NCCc2ccc(Cl)cc2)n1` (configuration not stated), the INHIBITION is reported as 11.8%. `COc1ccccc1Oc1ncccc1CNC(=O)C1(C)CCCNC1` (configuration not stated) gave an INHIBITION of 43.27%. With `CN(C)c1nccc(N(C)C2CCCCC2)n1` the INHIBITION was 38.67%. Compound `CC(NC(=O)c1ccsc1)c1ccc2c(c1)NC(=O)CO2` (configuration not stated) has an INHIBITION of -34.61%. `CCC(CC)C(=O)N1CCOC2(COCCN(CC(=O)NC)C2)C1` (configuration not stated) showed an INHIBITION of 48.52%. In the case of `C1CC(N2C[C@@H]3COC[C@]3(COCC3CCOCC3)C2)C1`, the INHIBITION is reported as 22.96%. `c1ccc([C@@H]2CN(Cc3cccnc3)C[C@H]2c2cc[nH]n2)cc1` gave an INHIBITION of 50.94%. In the case of `O=C(C[C@@H]1COC[C@H]2CN(Cc3ccc(F)cc3)C[C@@H]12)N1CCOCC1`, the INHIBITION is reported as 20.74%. Work on `Cn1ccnc1SCCNC1CCN(c2nc3ccccc3s2)CC1` yielded an INHIBITION of -11.8%. With `COc1cccc(S(=O)(=O)N2CCCCC2CCN2CCCC2=O)c1` (configuration not stated) the INHIBITION was 25.51%. `Cc1ccc(S(=O)(=O)N(C)CC(C)O)c(F)c1` (configuration not stated) gave an INHIBITION of 56.69%. `C1CCC(CN2Cc3nnn(CC4CC4)c3C(COCC3CC3)C2)C1` (configuration not stated) was tested, and the INHIBITION was -6.19%. `CCc1nc2ccccc2c(=O)n1CC1(O)CCN(C(=O)C(C)C)CC1` gave an INHIBITION of 59.91%. `Cc1cc(S(=O)(=O)N2CC[C@@H](O)C2)c(Cl)cc1F` gave an INHIBITION of -54.78%. `CN1CCN(C=C2N=C(c3cc(-c4ccc(F)cc4)n[nH]3)ON2)CC1` was tested, and the INHIBITION was 22.39%. `Cc1csc(CCNc2ccc(C#N)cn2)n1` gave an INHIBITION of 20.29%. `O=C1Nc2ccccc2CNC12CCN(CC1CC1)CC2` showed an INHIBITION of 58.42%. Work on `CC(C)C(C)(C#N)NC(=O)Cn1cc(Cl)cn1` (configuration not stated) yielded an INHIBITION of 26.74%. `Cc1ccc(NC2CCN(C(=O)CC3CCCO3)CC2)nn1` (configuration not stated) gave an INHIBITION of -3.38%. In the case of `CCC(NC(=O)C1CCN(S(C)(=O)=O)CC1)c1ccc(OC)cc1` (configuration not stated), the INHIBITION is reported as 19.7%. Compound `COCCOCC(=O)Nc1ccc(F)cc1C` has an INHIBITION of 52.74%. `CCS(=O)(=O)Cc1ccn(-c2cccc(F)c2)n1` gave an INHIBITION of 6.82%. `CC1=Nc2c(c(=O)[nH]n2C(C)C)C(c2ccsc2)S1` (configuration not stated) showed an INHIBITION of 14.2%. `Cc1ccc(CNC(=O)CN2CCN(CC(O)C3CC3)CC2)cc1` (configuration not stated) showed an INHIBITION of -10.6%. In the case of `CO[C@@H]1CC[C@H]2[C@H]1OCCN2Cc1ccc(F)cc1`, the INHIBITION is reported as 19.53%. `Cc1nnc(NC(=O)CN2CCc3nn(C)c(=O)cc3C2)s1` was tested, and the INHIBITION was 23.27%. `COc1ccc(C(=O)NCc2cccnc2N2CCOCC2)o1` was tested, and the INHIBITION was -49.51%. Work on `CC(C)(C)c1n[nH]cc1CNC1CCC(OCC(F)(F)F)CC1` (configuration not stated) yielded an INHIBITION of -8.63%. In the case of `CC(CNC(=O)N1CCNC(=O)CC1)Cc1cccs1` (configuration not stated), the INHIBITION is reported as 57.59%. `N#Cc1cccnc1N1CCCN(C(=O)CCc2cccs2)CC1` gave an INHIBITION of 10.1%. Compound `CC(Cn1cccn1)NC(=O)NCc1cccnc1` (configuration not stated) has an INHIBITION of 61.3%. Work on `CC(c1ccccn1)N(C)Cc1ccc(-n2ccnc2)cc1` (configuration not stated) yielded an INHIBITION of 2.67%. `c1ccc(-n2cc(CNCC3CCCN3c3cccnn3)cn2)cc1` (configuration not stated) gave an INHIBITION of -7.13%. In the case of `CN1CCN(C(=O)C2CCN(c3cccnn3)C2)CC1` (configuration not stated), the INHIBITION is reported as 33.64%. Work on `O=c1cc(-c2cccnc2)nc(-c2ccc(CN3CC[C@H](O)C3)cc2)[nH]1` yielded an INHIBITION of 39.51%. `CCCS(=O)(=O)N1CCN(c2ccnc(N3CCCCC3)n2)CC1` was tested, and the INHIBITION was 5.38%. `CCN1CC[C@@]2(C(=O)N3CCOCC3)CCN(S(=O)(=O)CC)CC[C@@H]12` was tested, and the INHIBITION was 46.32%. Compound `COc1ccc(CN2CCC(O)(CN3CCCCC3)C2)c(C)c1` (configuration not stated) has an INHIBITION of -1.21%. In the case of `CCN(C(=O)CS(=O)(=O)c1cc(OC)c(OC)cc1C)C1CC1`, the INHIBITION is reported as 35.41%. For `COc1c(C2CCCN2C(=O)c2cnc[nH]2)c(C)nn1C` (configuration not stated), the INHIBITION was -7.41%. Compound `O=C(O)c1cc2c(nc1-c1ccncc1)CCN(C1CCOC1)CC2` (configuration not stated) has an INHIBITION of -6.71%. In the case of `CC1CN(CC(=O)NC2CCOCC2)CCN1Cc1nccn1C` (configuration not stated), the INHIBITION is reported as -0.99%. `COCCn1c2c(ccc1=O)CCN(C(=O)CC1CC1)CC2` gave an INHIBITION of -13.68%. For `CCN(Cc1c(F)cccc1F)Cn1nc(C)c2c(C)onc2c1=O`, the INHIBITION was 62.13%. Compound `CNC(=O)C(C)CN(C)C(=O)Nc1cc(F)cc(Br)c1` (configuration not stated) has an INHIBITION of -0.47%. `O=C1C(Nc2nccn3cnnc23)CCN1c1cccc(Cl)c1` (configuration not stated) showed an INHIBITION of 34.89%.
